Sampled rows, rich in hits. Any-hit rate of the full collection: about 7.8%.
HCMV inh: inhibitors of human cytomegalovirus | HFF cells, HCMV-luciferase reporter, 72 h; stronger effect = lower value | activity change, negative = inhibition, % at 57.5 µM | 4.5% of 410,000 active | AID 1259415; in the data active means activity change below about -60%; inconclusive means no clear call, values can overlap the other calls; inactive means above about -39%
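HFF cells seeded 16 h at 37C, treated with compounds, infected with luciferase-reporter HCMV at MOI 1 PFU/cell; luciferase read at 72 h post infection, normalized to buffer-only and Salinomycin controls.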
LASV entry inh: blocks Lassa virus binding to or entry into cells; Lassa virus pseudotype entry inhibition, cell reporter; 1.2% of 300,000 active; AID 540256; Potency, µM (titrated, usually from 37.9 µM), without a hit: at the top dose activity change, negative = inhibition, actives largely listed as inhibitors; calls by dose curve; tested in HEK293 cells; further: potency means the concentration at half of the fitted maximal effect; nearly all actives have a fitted effect of over 50% in size
Vaccinia Venus: inhibitors of vaccinia virus (Venus reporter); Potency, µM (series often up to 36.5 µM), for the others: top-dose activity change, negative = inhibition, usual class: inhibitors; Vaccinia virus Venus reporter expression, fluorescence; 0.46% of 330,000 active; calls by dose curve; tested in A549 cells; further: potency means the concentration at half of the fitted maximal effect; nearly all actives have a fitted effect of over 30% in size
VACV mCherry inh: inhibitors of vaccinia virus infection (mCherry reporter signal); 0.63% of 310,000 active; Potency, µM (series often up to 36.5 µM), for the others: at the top dose activity change, negative = inhibition, usual class: inhibitors; Vaccinia virus mCherry reporter infection, fluorescence; calls by dose curve; tested in A549 cells; further: potency means the concentration at half of the fitted maximal effect; nearly all actives have a fitted effect of over 35% in size
HCV inhibitor: blocks hepatitis C virus | Huh7.5.1 HCVcc-Cre infection, luciferase reporter, 44 h | Potency, µM (doses to about 41.8 µM), inactives show at the top dose activity change, negative = inhibition, actives largely listed as inhibitors | 3.4% of 340,000 active; active means well fitted inhibition curve with a large enough effect; inconclusive means small, poorly fitted or top-dose-only effect, or another doubt; inactive means no such curve, though single readings can be large or run the other way; further: potency means the concentration at half of the fitted maximal effect
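Luciferase read-out (15 sec integration) after a 15 min room-temperature substrate step quantifies HCVcc-Cre infection. Cells, 1,000 per well, had compound added 4 h post-plating, then virus at ~0.5 moi, and were cultured 44 h.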
Marburg entry inh: blocks Marburg virus binding to or entry into cells. Marburg virus pseudotyped entry inhibition, cell reporter. Potency, µM (top dose mostly 37.8 µM), for inactives: top-dose activity change, negative = inhibition, most hits filed as inhibitors. 1.8% of 300,000 active; calls by dose curve; tested in HEK293 cells; further: potency means the concentration at half of the fitted maximal effect
Numbers without * were called inactive; [ ] = remark or other dose. On the % scale 0 is the no-effect control and ±100 the full control effect.

Screening COC(=O)c1sc2cc([N+](=O)[O-])cc(SCC(C)C)c2c1N returned HCMV inh -64*, LASV entry inh -19%, Vaccinia Venus -18%, VACV mCherry inh -19%, HCV inhibitor -22% and Marburg entry inh 17%.
`C[C@H]1C[C@H]2[C@@H]3CCC4=CC(=O)C=C[C@]4(C)[C@@]3(F)[C@@H](O)C[C@]2(C)[C@@]1(O)C(=O)CO` gave HCMV inh 50, Vaccinia Venus -13%, VACV mCherry inh -15% and HCV inhibitor -2%.
`O=C(O)c1cccc(C(=O)O)c1S(=O)Cc1ccccc1` (centres undefined) gave HCMV inh -66*.
`COCCNC(=S)N/N=C(\C)c1ccc(OC)cc1` gave HCMV inh -21, LASV entry inh inconclusive, Vaccinia Venus -12%, VACV mCherry inh -10%, HCV inhibitor 2% and Marburg entry inh -4%.
`C/C(=N\NC(=O)c1c[nH]c2ccccc12)c1ccco1` gave HCMV inh 238, LASV entry inh inconclusive, Vaccinia Venus 0%, VACV mCherry inh -12%, HCV inhibitor -5% and Marburg entry inh 27%.
For CN(/N=C/c1cc(Cl)cc(Cl)c1O)C(=S)NC(C)(C)C the results were HCMV inh 61 and HCV inhibitor inconclusive.
For Cc1occc1-c1nnc(SC(C)C(=O)Nc2ccccc2F)o1 (centres undefined) the results were HCMV inh 48, LASV entry inh 11µM*, Vaccinia Venus -12%, VACV mCherry inh -2%, HCV inhibitor -11% and Marburg entry inh inconclusive.
Screening CCOC(=O)c1sc2nc(N3CCOCC3)c3c(c2c1N)CCN(Cc1ccccc1)C3 returned HCMV inh -31, LASV entry inh 16µM*, Vaccinia Venus inconclusive, VACV mCherry inh inconclusive, HCV inhibitor -5% and Marburg entry inh inconclusive.
Screening COC(=O)c1ccccc1NC1=C/C(=N\S(=O)(=O)c2ccc(C(=O)O)cc2)c2ccccc2C1=O returned LASV entry inh inconclusive, Vaccinia Venus inconclusive, VACV mCherry inh 25µM*, HCV inhibitor 10µM* and Marburg entry inh inconclusive.
`CN(C)c1cc[n+](CC(=O)c2ccc(Br)cc2)cc1` gave HCMV inh -74*, LASV entry inh inconclusive, Vaccinia Venus -7%, VACV mCherry inh inactive, HCV inhibitor -10% and Marburg entry inh -22%[46.1 µM].
`CCOC(=O)C1(CCOC)CCN(C(=O)Cc2ccc3ccccc3c2)CC1` gave HCMV inh -24, LASV entry inh inconclusive, Vaccinia Venus -9%, VACV mCherry inh -3%, HCV inhibitor -6% and Marburg entry inh 10µM*.
Cc1ccc(/C=C/C(=O)c2c(C)nc3ccccn23)cc1 was read as HCMV inh -88*, LASV entry inh -29%, HCV inhibitor 9% and Marburg entry inh inconclusive.
COC(=O)[C@H](Cc1ccccc1)N1C[C@@H](N2CCC[C@@H]2C)C[S+]1(=O)[O-] was read as LASV entry inh -7%[46.1 µM].
Screening C#CCN(C[C@@H]1[C@@H](OC(=O)NCc2ccccc2)[C@@H](OC(=O)NCc2ccccc2)Cn2c(=O)n(CCCCCC)c(=O)n21)S(=O)(=O)c1ccc(C)cc1 returned HCMV inh 4, Vaccinia Venus -19% and VACV mCherry inh -2%.
For COc1cccc(/C=N\NC(=O)c2ccc(Cn3cc(Br)c([N+](=O)[O-])n3)o2)c1O the results were HCMV inh -81*, LASV entry inh 6.3µM*, Vaccinia Venus inconclusive, VACV mCherry inh 1.3µM*, HCV inhibitor 2.8µM* and Marburg entry inh 4µM*.
COCCN(Cc1cccs1)S(=O)(=O)c1ccc(-c2ccc(=O)[nH]n2)s1 was read as HCMV inh -19, Vaccinia Venus -11%[7.34 µM], VACV mCherry inh -12%[7.34 µM] and HCV inhibitor 8%.
COc1ccc(Nc2nc(-c3cccc(Cl)c3)c3c(n2)-c2ccccc2OC3)cc1 was read as HCMV inh -25, LASV entry inh 4%[46.1 µM], Vaccinia Venus -7%, VACV mCherry inh -6% and Marburg entry inh inconclusive.
CCn1c2ccccc2c2cc(NC(=O)COC(=O)c3cc(S(N)(=O)=O)c(Cl)cc3Cl)ccc21 was read as HCMV inh 0, LASV entry inh 19%, Vaccinia Venus inconclusive, VACV mCherry inh 11µM*, HCV inhibitor inconclusive and Marburg entry inh -20%[46.1 µM].
